According to the supplement of paper PMC6411743:
± gives the standard deviation of the averaged measurements. Of roughly 6,500 targets only a part is listed; those with the largest changes were picked by preference.

Compound: Nc1ncnc2c1ncn2[C@@H]1O[C@H](COP(=O)(O)OP(=O)(O)OP(=O)(O)O)[C@@H](O)[C@H]1O [adenosine triphosphate]
Assay: NP40-soluble protein abundance relative to vehicle (solubility fold change) (ratio); higher = more soluble protein in presence of ATP
Method in brief: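 Jurkat crude lysate prepared with a Dounce homogeniser was treated at eight concentrations spanning 0.1 to 10 mM, 10 min at room temperature then 3 min at 37 °C. Solubilisation with 0.8% NP40 and benzonase and ultracentrifugation preceded TMT labelling of the supernatant for LC-MS/MS. Fold change against the detergent-processed vehicle was determined per replicate from vsn-normalised intensities, across three independent experiments.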

Sequence of UniProt P38159 (P38159 whole entry, one chain of several): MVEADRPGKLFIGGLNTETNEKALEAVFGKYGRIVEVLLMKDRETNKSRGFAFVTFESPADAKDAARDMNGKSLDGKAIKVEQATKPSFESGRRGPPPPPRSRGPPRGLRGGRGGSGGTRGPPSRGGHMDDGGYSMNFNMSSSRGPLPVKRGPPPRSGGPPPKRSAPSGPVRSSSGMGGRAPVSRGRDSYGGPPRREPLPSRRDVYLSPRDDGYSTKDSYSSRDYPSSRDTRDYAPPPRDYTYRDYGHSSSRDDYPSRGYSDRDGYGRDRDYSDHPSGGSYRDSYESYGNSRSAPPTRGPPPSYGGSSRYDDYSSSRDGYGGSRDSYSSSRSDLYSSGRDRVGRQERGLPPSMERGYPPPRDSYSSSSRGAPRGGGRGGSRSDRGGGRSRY
Sequence of UniProt O43678 (O43678 whole entry): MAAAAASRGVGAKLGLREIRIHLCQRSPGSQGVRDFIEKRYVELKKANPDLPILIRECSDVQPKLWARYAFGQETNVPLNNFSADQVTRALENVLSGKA
Sequence of UniProt O43513 (O43513 whole entry): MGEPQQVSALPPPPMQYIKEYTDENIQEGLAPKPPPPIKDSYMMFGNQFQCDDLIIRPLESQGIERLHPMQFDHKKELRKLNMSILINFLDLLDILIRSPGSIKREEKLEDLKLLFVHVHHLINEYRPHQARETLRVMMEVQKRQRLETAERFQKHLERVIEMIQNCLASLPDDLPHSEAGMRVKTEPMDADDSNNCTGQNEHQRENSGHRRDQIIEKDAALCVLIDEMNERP
Sequence of UniProt O75676 (O75676 whole entry, looked up, one chain of several): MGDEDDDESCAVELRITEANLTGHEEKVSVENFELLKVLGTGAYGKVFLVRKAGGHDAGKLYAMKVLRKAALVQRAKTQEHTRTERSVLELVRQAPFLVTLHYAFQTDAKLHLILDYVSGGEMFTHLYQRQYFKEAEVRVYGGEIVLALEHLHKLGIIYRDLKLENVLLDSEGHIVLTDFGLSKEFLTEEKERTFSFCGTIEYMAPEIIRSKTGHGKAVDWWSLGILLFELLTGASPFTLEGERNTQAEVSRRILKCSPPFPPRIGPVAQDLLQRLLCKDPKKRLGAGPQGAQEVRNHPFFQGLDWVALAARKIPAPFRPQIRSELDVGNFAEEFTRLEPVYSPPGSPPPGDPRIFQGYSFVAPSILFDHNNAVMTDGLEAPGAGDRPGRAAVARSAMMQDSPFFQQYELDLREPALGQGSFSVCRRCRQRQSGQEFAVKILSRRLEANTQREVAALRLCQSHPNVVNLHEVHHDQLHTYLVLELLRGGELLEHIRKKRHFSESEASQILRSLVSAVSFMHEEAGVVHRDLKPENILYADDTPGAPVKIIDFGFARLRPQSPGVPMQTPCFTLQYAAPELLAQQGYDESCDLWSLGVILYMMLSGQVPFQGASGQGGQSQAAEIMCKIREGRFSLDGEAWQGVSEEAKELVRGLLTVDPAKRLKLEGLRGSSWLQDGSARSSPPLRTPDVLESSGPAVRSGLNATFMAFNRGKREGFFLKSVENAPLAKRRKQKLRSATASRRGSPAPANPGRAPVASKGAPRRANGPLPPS
Sequence of UniProt Q49A26 (Q49A26 whole entry, one chain of several): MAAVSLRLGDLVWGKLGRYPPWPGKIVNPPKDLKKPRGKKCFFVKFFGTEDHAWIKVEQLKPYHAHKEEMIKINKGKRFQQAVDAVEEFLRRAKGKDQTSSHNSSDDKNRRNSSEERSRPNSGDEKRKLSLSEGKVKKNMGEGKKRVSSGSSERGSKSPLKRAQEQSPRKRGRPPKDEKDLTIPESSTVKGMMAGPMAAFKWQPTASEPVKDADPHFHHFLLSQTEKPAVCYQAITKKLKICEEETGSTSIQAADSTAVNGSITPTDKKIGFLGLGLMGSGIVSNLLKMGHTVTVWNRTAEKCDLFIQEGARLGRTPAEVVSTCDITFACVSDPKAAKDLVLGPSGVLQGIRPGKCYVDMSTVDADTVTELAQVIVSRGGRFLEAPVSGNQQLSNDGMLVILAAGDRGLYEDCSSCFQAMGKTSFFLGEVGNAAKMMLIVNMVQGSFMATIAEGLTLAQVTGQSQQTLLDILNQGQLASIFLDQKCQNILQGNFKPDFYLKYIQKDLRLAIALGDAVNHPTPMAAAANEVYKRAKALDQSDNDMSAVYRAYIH
Sequence of UniProt O00567 (O00567 whole entry): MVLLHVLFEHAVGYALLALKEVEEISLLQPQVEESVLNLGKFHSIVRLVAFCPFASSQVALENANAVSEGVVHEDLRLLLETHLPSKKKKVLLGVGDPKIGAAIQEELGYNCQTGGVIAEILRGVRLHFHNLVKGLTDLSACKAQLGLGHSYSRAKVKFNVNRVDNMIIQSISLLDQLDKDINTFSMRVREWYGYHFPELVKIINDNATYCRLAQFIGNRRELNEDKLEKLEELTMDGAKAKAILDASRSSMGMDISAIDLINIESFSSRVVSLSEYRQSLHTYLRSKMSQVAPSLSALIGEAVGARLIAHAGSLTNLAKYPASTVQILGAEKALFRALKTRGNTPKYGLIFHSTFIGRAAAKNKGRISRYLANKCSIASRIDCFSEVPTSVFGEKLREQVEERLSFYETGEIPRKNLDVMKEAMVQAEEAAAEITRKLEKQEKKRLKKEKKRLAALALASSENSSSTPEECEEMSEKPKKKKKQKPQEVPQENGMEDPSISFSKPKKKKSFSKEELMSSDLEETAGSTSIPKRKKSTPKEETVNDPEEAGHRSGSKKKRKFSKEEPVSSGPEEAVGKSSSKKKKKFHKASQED
Sequence of UniProt Q9UKS7 (Q9UKS7 whole entry, one chain of several): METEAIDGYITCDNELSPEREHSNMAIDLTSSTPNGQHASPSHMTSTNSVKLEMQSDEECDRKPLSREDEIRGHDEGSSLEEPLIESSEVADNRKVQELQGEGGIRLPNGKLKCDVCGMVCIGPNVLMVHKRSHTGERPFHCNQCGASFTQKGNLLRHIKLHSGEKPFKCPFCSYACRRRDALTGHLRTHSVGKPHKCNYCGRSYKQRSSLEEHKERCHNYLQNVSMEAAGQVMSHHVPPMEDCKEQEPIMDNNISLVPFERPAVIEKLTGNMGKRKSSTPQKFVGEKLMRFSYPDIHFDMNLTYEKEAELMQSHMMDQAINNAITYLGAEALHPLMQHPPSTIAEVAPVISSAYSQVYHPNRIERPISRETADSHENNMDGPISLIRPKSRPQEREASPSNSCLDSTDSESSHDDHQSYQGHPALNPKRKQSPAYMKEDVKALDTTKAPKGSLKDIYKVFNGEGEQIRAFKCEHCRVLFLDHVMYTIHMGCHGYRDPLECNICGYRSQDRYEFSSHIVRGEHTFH
Sequence of UniProt Q8NI27 (Q8NI27 whole entry, one chain of several): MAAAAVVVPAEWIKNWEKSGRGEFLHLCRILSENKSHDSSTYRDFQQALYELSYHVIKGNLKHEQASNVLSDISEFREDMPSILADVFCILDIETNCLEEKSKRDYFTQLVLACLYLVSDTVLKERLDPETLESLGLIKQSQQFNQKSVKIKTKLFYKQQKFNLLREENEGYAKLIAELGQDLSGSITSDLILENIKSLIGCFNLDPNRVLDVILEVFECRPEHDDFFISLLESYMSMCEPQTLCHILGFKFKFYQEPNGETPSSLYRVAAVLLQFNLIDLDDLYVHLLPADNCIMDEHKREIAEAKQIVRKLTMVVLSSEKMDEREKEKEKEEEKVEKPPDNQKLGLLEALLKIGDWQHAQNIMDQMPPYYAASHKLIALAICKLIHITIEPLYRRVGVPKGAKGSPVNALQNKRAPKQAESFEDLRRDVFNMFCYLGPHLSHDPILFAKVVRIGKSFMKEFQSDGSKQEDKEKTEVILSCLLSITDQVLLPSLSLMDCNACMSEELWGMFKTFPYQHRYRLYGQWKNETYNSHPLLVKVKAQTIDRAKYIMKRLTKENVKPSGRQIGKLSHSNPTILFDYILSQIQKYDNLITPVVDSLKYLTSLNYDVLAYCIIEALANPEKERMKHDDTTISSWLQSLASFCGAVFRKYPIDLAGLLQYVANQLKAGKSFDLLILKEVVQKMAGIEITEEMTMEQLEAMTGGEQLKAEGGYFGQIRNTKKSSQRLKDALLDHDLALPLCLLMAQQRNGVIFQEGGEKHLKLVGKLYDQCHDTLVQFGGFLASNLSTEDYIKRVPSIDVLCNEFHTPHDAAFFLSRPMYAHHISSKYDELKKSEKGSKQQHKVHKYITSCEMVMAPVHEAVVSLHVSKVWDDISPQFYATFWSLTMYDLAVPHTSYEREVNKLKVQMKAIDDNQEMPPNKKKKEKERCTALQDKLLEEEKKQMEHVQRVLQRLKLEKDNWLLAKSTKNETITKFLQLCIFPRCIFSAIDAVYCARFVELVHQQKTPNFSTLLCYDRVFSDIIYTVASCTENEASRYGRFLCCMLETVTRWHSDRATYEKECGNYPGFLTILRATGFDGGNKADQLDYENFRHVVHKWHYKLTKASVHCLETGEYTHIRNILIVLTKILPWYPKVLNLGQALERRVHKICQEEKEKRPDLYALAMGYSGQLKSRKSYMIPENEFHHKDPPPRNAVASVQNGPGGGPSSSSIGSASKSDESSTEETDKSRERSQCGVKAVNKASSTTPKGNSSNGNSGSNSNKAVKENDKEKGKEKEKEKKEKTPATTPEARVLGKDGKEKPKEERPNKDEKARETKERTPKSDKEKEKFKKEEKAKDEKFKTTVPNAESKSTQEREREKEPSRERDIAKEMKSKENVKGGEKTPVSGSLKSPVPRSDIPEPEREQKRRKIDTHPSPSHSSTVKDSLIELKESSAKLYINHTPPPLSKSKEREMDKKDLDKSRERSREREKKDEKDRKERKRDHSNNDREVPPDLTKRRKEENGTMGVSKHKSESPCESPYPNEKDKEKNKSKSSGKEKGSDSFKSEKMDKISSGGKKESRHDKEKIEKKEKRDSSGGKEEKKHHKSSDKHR
Sequence of UniProt Q9BUN8 (Q9BUN8 whole entry, one chain of several): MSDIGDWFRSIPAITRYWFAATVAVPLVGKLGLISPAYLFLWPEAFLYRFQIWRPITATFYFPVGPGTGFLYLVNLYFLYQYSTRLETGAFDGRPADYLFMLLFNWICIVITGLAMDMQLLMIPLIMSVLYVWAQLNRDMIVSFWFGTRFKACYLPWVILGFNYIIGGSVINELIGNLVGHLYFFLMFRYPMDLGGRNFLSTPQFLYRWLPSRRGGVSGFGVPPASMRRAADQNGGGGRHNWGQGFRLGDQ

Target	NP40-soluble protein abundance (concentration: 1mM)	NP40-soluble protein abundance (concentration: 2mM)	NP40-soluble protein abundance (concentration: 4mM)	NP40-soluble protein abundance (concentration: 6mM)	NP40-soluble protein abundance (concentration: 8mM)	NP40-soluble protein abundance (concentration: 10mM)
PDLIM1 (UniProt O00151)	0.963 ± 0.054	0.958 ± 0.031	0.944 ± 0.041	0.971 ± 0.016	0.939 ± 0.035	0.919 ± 0.036
I3L0L6|Q9H6Y7 (UniProt Q9H6Y7)	0.901 ± 0.033	0.93 ± 0.016	0.896 ± 0.051	0.962 ± 0.064	0.921 ± 0.066	0.864 ± 0.065
TMEM120B (UniProt A0PK00)	0.948 ± 0.058	1.05 ± 0.042	1.04 ± 0.09	0.894 ± 0.12	1.15 ± 0.13	1.13 ± 0.14
J3KNW7|Q9Y592|Q9Y592-2 (UniProt Q9Y592)	1.06 ± 0.072	0.9299 ± 0.0068	1.02 ± 0.032	1.04 ± 0.028	1.07 ± 0.062	0.993 ± 0.077
C9JLB7|Q96HP4 (UniProt Q96HP4)	1.09 ± 0.083	1.1 ± 0.1	1.06 ± 0.075	1.12 ± 0.17	1.17 ± 0.14	1.05 ± 0.042
K7EK70|Q49A26 (UniProt Q49A26)	1.18 ± 0.095	1.25 ± 0.1	1.38 ± 0.1	1.45 ± 0.083	1.57 ± 0.16	1.76 ± 0.081
H7C0H2|Q96EV2|H0Y3K4 (UniProt Q96EV2)	0.963 ± 0.093	0.942 ± 0.056	0.956 ± 0.086	0.982 ± 0.075	0.958 ± 0.067	0.951 ± 0.059
K7EIY6|Q9BV68-2 (UniProt Q9BV68)	1 ± 0.15	0.967 ± 0.095	0.991 ± 0.11	1 ± 0.1	0.969 ± 0.034	0.92 ± 0.11
A0A0A0MSV9|A0A0G2JH37|A0A0G2JKZ1|A2AB90|O15533|O15533-2|O15533-3 (UniProt O15533)	1.04 ± 0.066	1.02 ± 0.067	0.986 ± 0.028	0.968 ± 0.047	0.99 ± 0.085	0.984 ± 0.088
B7ZBA0|Q8NI27 (UniProt Q8NI27)	1.52 ± 0.091	1.62 ± 0.074	1.89 ± 0.076	2.09 ± 0.2	2.4 ± 0.17	2.4 ± 0.21
SLC25A20 (UniProt O43772)	0.918 ± 0.088	0.945 ± 0.037	0.943 ± 0.012	0.822 ± 0.099	0.884 ± 0.028	0.974 ± 0.0095
D0EV57|P01889|P10321|P13746-2|P16188|P30493|P30499|P30504|P30505|P30508|P30685|Q29865|Q29963|Q5SRN5|Q6DU44|Q8MH48|A0A140T912|E9PIB1|O19617|Q29940|Q29718 (UniProt Q29718+Q29940+E9PIB1+Q8MH48+Q6DU44+Q5SRN5+D0EV57+P01889+P10321+P30505+P13746+P30499+P16188+P30493+Q29865+P30504+P30508+P30685+O19617+Q29963)	0.961 ± 0.026	0.9786 ± 0.0089	0.9485 ± 0.0059	0.977 ± 0.013	0.949 ± 0.022	0.96 ± 0.015
A0A0U1RRK1|F6XEV2|Q9BPX6|Q9BPX6-3|Q9BPX6-2 (UniProt Q9BPX6)	1.01 ± 0.073	1.01 ± 0.045	1.04 ± 0.038	1.05 ± 0.067	1.07 ± 0.066	1.08 ± 0.058
ZNHIT1 (UniProt O43257)	1.12 ± 0.047	1.16 ± 0.012	1.27 ± 0.042	1.3 ± 0.037	1.16 ± 0.037	1.19 ± 0.073
MED7 (UniProt O43513)	1.23 ± 0.3	1.17 ± 0.091	1.09 ± 0.056	1.2 ± 0.37	1.23 ± 0.26	1.28 ± 0.34
UniProt O00567	1.04 ± 0.038	1.1 ± 0.033	1.24 ± 0.02	1.38 ± 0.06	1.68 ± 0.064	2.11 ± 0.2
J3QL71|Q96FV2 (UniProt Q96FV2)	0.96 ± 0.029	0.97 ± 0.011	0.98 ± 0.025	0.944 ± 0.019	0.959 ± 0.032	0.984 ± 0.015
NDUFA2 (UniProt O43678)	0.882 ± 0.1	0.874 ± 0.16	0.924 ± 0.1	0.985 ± 0.21	0.876 ± 0.081	0.835 ± 0.13

Target	NP40-soluble protein abundance (concentration: 1mM)	NP40-soluble protein abundance (concentration: 2mM)	NP40-soluble protein abundance (concentration: 4mM)	NP40-soluble protein abundance (concentration: 6mM)	NP40-soluble protein abundance (concentration: 8mM)	NP40-soluble protein abundance (concentration: 10mM)
K7ES61|Q9BYD3 (UniProt Q9BYD3)	1.02 ± 0.079	0.942 ± 0.099	0.907 ± 0.091	0.827 ± 0.14	0.892 ± 0.19	0.895 ± 0.17
E9PB61|Q86V81 (UniProt Q86V81)	1.04 ± 0.094	1.09 ± 0.07	1.22 ± 0.13	1.44 ± 0.15	1.53 ± 0.13	1.66 ± 0.24
E9PJN1|O75676|O75676-2 (UniProt O75676)	1.36 ± 0.22	2.6 ± 1.5	1.34 ± 0.17	1.35 ± 0.17	1.31 ± 0.26	1.38 ± 0.13
E9PDF6|O43795 (UniProt O43795)	2.78 ± 0.047	2.71 ± 0.065	2.65 ± 0.15	2.65 ± 0.21	2.82 ± 0.17	2.67 ± 0.12
H0Y6E7|H3BT71|P38159|P38159-2 (UniProt P38159)	1.13 ± 0.068	1.22 ± 0.042	1.34 ± 0.046	1.56 ± 0.087	1.62 ± 0.026	1.79 ± 0.064
UniProt O14524	0.824 ± 0.11	0.887 ± 0.1	0.841 ± 0.017	0.899 ± 0.066	0.872 ± 0.029	0.896 ± 0.036
A0A0B4J220 (UniProt E9PRG8)	1.02 ± 0.028	1.11 ± 0.066	1.27 ± 0.17	1.31 ± 0.091	1.42 ± 0.27	1.56 ± 0.23
A8MT02|P14678|P14678-2|P14678-3 (UniProt P14678)	1.22 ± 0.14	1.34 ± 0.089	1.47 ± 0.05	1.7 ± 0.26	1.7 ± 0.22	1.63 ± 0.13
F8WCD0|Q8NC42 (UniProt Q8NC42)	0.964 ± 0.023	0.992 ± 0.013	1.08 ± 0.076	1.03 ± 0.029	0.945 ± 0.021	1 ± 0.076
A0A0A6YYA7|Q12851|Q12851-2 (UniProt Q12851)	1.02 ± 0.026	1 ± 0.044	1.03 ± 0.063	0.994 ± 0.079	0.994 ± 0.026	0.998 ± 0.027
K7ENL9|Q96DM3 (UniProt Q96DM3)	1.04 ± 0.097	0.984 ± 0.027	1.02 ± 0.029	1.02 ± 0.058	1.02 ± 0.061	0.985 ± 0.03
B4E1G1|E5RGY0|Q9BUN8|Q9BUN8-2 (UniProt Q9BUN8)	0.948 ± 0.084	0.979 ± 0.12	0.989 ± 0.083	0.975 ± 0.1	0.955 ± 0.021	1 ± 0.056
A0A0A0MSK4|Q86YR5|Q86YR5-4 (UniProt Q86YR5)	0.972 ± 0.037	0.99 ± 0.074	0.9991 ± 0.0089	1.018 ± 0.0076	0.96 ± 0.021	0.981 ± 0.05
B4DEN4|E7EV05|E9PFU9|Q8WV99|Q8WV99-2 (UniProt Q8WV99)	0.955 ± 0.084	0.953 ± 0.046	0.943 ± 0.059	0.958 ± 0.066	0.91 ± 0.037	0.902 ± 0.062
HAT1 (UniProt O14929)	1.01 ± 0.16	0.995 ± 0.098	0.957 ± 0.08	0.895 ± 0.15	0.97 ± 0.09	0.955 ± 0.04
B4DWF2|Q9UKS7|Q9UKS7-2 (UniProt Q9UKS7)	1.02 ± 0.062	1.03 ± 0.072	1.04 ± 0.061	1.11 ± 0.089	1.1 ± 0.061	1.2 ± 0.066
DYNC1LI2 (UniProt O43237)	0.947 ± 0.049	0.939 ± 0.049	0.905 ± 0.047	0.959 ± 0.14	0.92 ± 0.075	0.932 ± 0.032
UniProt O15379|O15379-2	1 ± 0.019	0.9928 ± 0.0062	0.985 ± 0.04	0.994 ± 0.053	1.04 ± 0.044	1.03 ± 0.065
